Consider 22 compounds from PubChem BioAssay.

The subject of assay [1] is XIP peptide (Xip251-270) binding. Briefly: small-molecule binders of XIP peptide, primary screen, biochemical, small-molecule microarray, fluorescence 635/667 nm, 0.1 µg/mL protein (AID 1182). Conditions: fluorescent protein binding, 635 nm, higher = more signal, called active from +8 up or from −8 down.
For a further assay, the system named is XIP peptide (Xip251-270). As to the kind of experiment: small-molecule binders of XIP peptide, primary screen, biochemical, small-molecule microarray, fluorescence 635/667 nm, 0.5 µg/mL protein (AID 1183). Conditions: small-molecule microarray binding, fluorescence 635 nm; higher = more signal.
Assay [2] is described as follows: Plasmodium falciparum growth inhibition, primary screen, strain 3D7, DAPI fluorescence, 100 nL (AID 1184).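 Also: parasites grown inside human red blood cells in medium with human serum.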 Particulars: P. falciparum 3D7 growth, 3 d, higher = more signal.
The target in assay [3] is Homeobox protein Hox-A13 (Mus musculus) (UniProt Q62424). Briefly: inhibitors of HoxA13-DNA binding, primary screen, biochemical, fluorescence polarization, labeled oligonucleotide (AID 1185). Conditions: 15 min, higher = more signal, called active from +8 up or from −8 down. On the technique in general: Fluorescence polarisation rises when a labelled molecule tumbles more slowly, as on binding a larger partner.
Homeobox protein Hox-A13 (Mus musculus), sequence (Q62424 whole entry, looked up): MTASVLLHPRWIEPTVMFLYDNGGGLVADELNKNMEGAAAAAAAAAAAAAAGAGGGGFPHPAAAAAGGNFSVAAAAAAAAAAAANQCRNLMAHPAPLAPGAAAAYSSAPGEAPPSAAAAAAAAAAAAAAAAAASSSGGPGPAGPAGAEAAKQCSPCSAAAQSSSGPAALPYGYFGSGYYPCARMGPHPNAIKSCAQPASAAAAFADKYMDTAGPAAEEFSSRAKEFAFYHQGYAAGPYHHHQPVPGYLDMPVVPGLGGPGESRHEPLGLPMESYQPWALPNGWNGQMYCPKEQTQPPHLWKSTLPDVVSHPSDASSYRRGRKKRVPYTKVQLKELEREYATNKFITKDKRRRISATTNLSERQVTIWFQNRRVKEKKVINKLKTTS

The structures appear in SMILES notation. Activity calls are given as the source filed them.

Regarding `CO[C@@H]1C=CCC(=O)N2CCC[C@H]2C(=O)OC[C@@H](C)C(=O)OC[C@H]1C`, the composite z-score is 0.229 (inactive) in assay [1] and 0.826 in the assay on XIP peptide (Xip251-270). For the same compound, the z-score in assay [2] was 0.432; in assay [3] it was 0.772 (inactive).

`CCOC(=O)[C@H](CC(C)C)NC(=O)CCC1CC(OC(=O)NCc2ccc3c(c2)OCO3)CC2(CCCC(COC(=O)NCc3cccc(C(F)(F)F)c3)O2)O1` (stereo partly drawn): the composite z-score in assay [1] is 0.319 (inactive); with XIP peptide (Xip251-270) it was 0.348. The values for the z-score in assay [2] and in assay [3] were -2.06 and -1.71 (inactive), respectively.

As for `CCc1cc2c(nc1CC)CCN(CCC(C)=NOC[C@H]1O[C@H](c3ccccc3)C=C[C@@H]1Oc1ccc(OC)cc1)C2`, the composite z-score was 0.248 (inactive) in assay [1] and 0.431 with XIP peptide (Xip251-270). For the same compound, the z-score was -1.63 in assay [2] and -3.13 (inactive) in assay [3].

Take `COC(=O)CC=C[C@@H](C)[C@@H](C=NOCC[C@@H]1C=C[C@H](OC(C)=O)[C@@H](COC(C)=O)O1)OC`: the composite z-score in assay [1] is -0.198 (inactive); with XIP peptide (Xip251-270), 0.239. Also, the z-score in assay [2] is 1.13; in assay [3], -1.14 (inactive).

As to `Cc1ccc(S(=O)(=O)n2c3ccccc3c3nnc(C(=O)c4ccccc4)nc32)cc1`, the composite z-score in assay [1] was 0.912 (inactive); in the assay on XIP peptide (Xip251-270) it was 0.249. In addition, the z-score in assay [2] was 0.892; in assay [3], -3.73 (inactive).

Regarding `COCCNC(=O)OCC1CCCC2(CC(OC(=O)NCc3ccc4c(c3)OCO4)CC(CCC(=O)N[C@@H](C)C(=O)OC)O2)O1` (stereo partly drawn), the composite z-score in assay [1] was 0.412 (inactive); with XIP peptide (Xip251-270), 0.623. Moreover, the z-score in assay [2] was -2; in assay [3], -6.4 (inactive).

Take `CC(CCN1CCc2nc(-c3ccccc3)c(-c3ccccc3)cc2C1)=NOC[C@@H](O)COCc1ccco1`: the composite z-score in assay [1] was 1.58 (inactive); in the assay on XIP peptide (Xip251-270), 0.54. The z-score in assay [2] is 0.329; in assay [3] it was -5.11 (inactive).

As for `C[C@@H]1CC[C@H]2C(=O)O[C@@H](Cc3ccccc3)CN2[C@H]1c1ccc(Br)cc1`, the figures for the composite z-score (in assay [1]; with XIP peptide (Xip251-270)) were 0.128 (inactive) and 0.174, respectively. The z-score in assay [2] was 0.209; in assay [3], -1.7 (inactive).

Consider `CC(CCC(=O)OC[C@H]1O[C@H](C#Cc2ccccc2)C=C[C@@H]1Oc1ccc(C)cc1)=NO[C@H](C)c1cn([C@H](CO)Cc2ccccc2)nn1`, for which the values for the composite z-score (in assay [1]; in the assay with XIP peptide (Xip251-270)) were 0.157 (inactive) and 0.662, respectively. In addition, the z-score in assay [2] was -0.563; in assay [3], -2.88 (inactive).

As for `COc1cccc([C@H]2Oc3ccc(OC)cc3C(=NOC(C)CN3CCCCc4nc(C)c(C)cc43)[C@@H]2O)c1` (stereo partly drawn), the composite z-score in assay [1] was 1.06 (inactive); in the assay on XIP peptide (Xip251-270) it was 0.195. For the same compound, the results for the z-score in assay [2] and in assay [3] were 0.25 and -4.68 (inactive), respectively.

As for `CC(C)(C)N1C(=O)[C@H]2[C@H]3[C@H](O)[C@H](O)CC(=NO[C@@H]4O[C@H](CO)[C@@H](O)[C@H](O)[C@H]4O)[C@H]3CC[C@H]2C1=O`, the composite z-score was 0.0127 (inactive) in assay [1] and 0.271 in the assay on XIP peptide (Xip251-270). In addition, the z-score in assay [2] was -1.62; in assay [3], -4.08 (inactive).

Consider `COC(=O)CC=C[C@@H](C)[C@@H](C=NO[C@@H](C)c1cn([C@H](CO)Cc2ccccc2)nn1)OC`, for which the results for the composite z-score (in assay [1]; with XIP peptide (Xip251-270)) were -0.179 (inactive) and 0.0522, respectively. Moreover, the z-score in assay [2] is 0.141; in assay [3] it was -0.41 (inactive).

For the compound `C[C@H]1CC[C@H]2C(=O)O[C@H](COc3ccc(C(C)(C)C)cc3)CN2[C@@H]1c1ccc(Br)cc1`, the composite z-score was 1.71 (inactive) in assay [1] and 0.567 with XIP peptide (Xip251-270). In addition, the z-score in assay [2] was -0.398; in assay [3], 1.13 (inactive).

On to `CCN1C(=O)[C@H]2[C@H]3[C@H](O)[C@H](O)CC(=NO[C@@H](C)c4cn([C@H](CO)Cc5ccccc5)nn4)[C@@H]3CC[C@H]2C1=O`, for which the results for the composite z-score (in assay [1]; in the assay on XIP peptide (Xip251-270)) were 1.13 (inactive) and 0.814, respectively. In addition, the z-score was 0.032 in assay [2] and -2.02 (inactive) in assay [3].

For the compound `COc1cccc([C@@H]2Oc3ccc(OC)cc3C(=O)[C@H]2O)c1`, the results for the composite z-score (in assay [1]; with XIP peptide (Xip251-270)) were 0.565 (inactive) and 0.65, respectively. The z-score in assay [2] was -1.09; in assay [3], -0.169 (inactive).

For the compound `CCOC(=O)NN=C1C[C@@H](O)[C@@H](O)[C@@H]2[C@@H]3C(=O)N(C(C)(C)C)C(=O)[C@@H]3CC[C@H]12`, the composite z-score in assay [1] was -0.188 (inactive); with XIP peptide (Xip251-270), 0.29. The z-score in assay [2] was 0.202; in assay [3] it was 0.772 (inactive).

For the compound `CC(C)CON=C1C[C@@H](O)[C@@H](O)[C@@H]2[C@@H]3C(=O)N(C4CCCCC4)C(=O)[C@@H]3CC[C@@H]12`, the composite z-score is 0.376 (inactive) in assay [1] and 0.0112 with XIP peptide (Xip251-270). For the same compound, the z-score is -0.398 in assay [2] and -4.41 (inactive) in assay [3].

Take `C[C@@H](c1ccccc1)N1C(=O)[C@H]2[C@H]3[C@H](O)[C@H](O)CC(=NOCc4ccccc4)[C@H]3CC[C@H]2C1=O`: the composite z-score in assay [1] was -0.0218 (inactive); with XIP peptide (Xip251-270), 0.548. Further, the values for the z-score in assay [2] and in assay [3] were 0.754 and 0.0197 (inactive), respectively.

Turning to `O=C1CCCC=C1C(O)CCCCBr` (stereo not drawn), the values for the composite z-score (in assay [1]; in the assay on XIP peptide (Xip251-270)) were 0.26 (inactive) and -0.165, respectively. For the same compound, the z-score in assay [2] was -1.76; in assay [3], -5.96 (inactive).

`COC(=O)[C@H]1O[C@@H](c2c(OC)c(OC)c(C)c(OC)c2OC)[C@H](C)[C@@H](O)[C@H]1C`: the composite z-score in assay [1] was 0.498 (inactive); in the assay on XIP peptide (Xip251-270), 0.486. Also, the values for the z-score in assay [2] and in assay [3] were 0.0136 and 0.6 (inactive), respectively.

As to `CCOC(=O)[C@H](Cc1ccccc1)NC(=O)CCC1CC(OC(=O)NCc2cccc3ccccc23)CC2(CCCC(COC(=O)NCC(c3ccccc3)c3ccccc3)O2)O1` (stereo partly drawn), the values for the composite z-score (in assay [1]; with XIP peptide (Xip251-270)) were 0.2 (inactive) and 0.366, respectively. Besides, the z-score in assay [2] is -1.83; in assay [3], -4.93 (inactive).

With `CCOC(=O)[C@H](CC(C)C)NC(=O)CCC1CC(OC(=O)NCCc2ccc(F)cc2)CC2(CCCC(COC(=O)NCC3CCCCC3)O2)O1` (stereo partly drawn), the composite z-score in assay [1] was -0.0257 (inactive); in the assay on XIP peptide (Xip251-270), 0.437. Further, the z-score in assay [2] was -1.9; in assay [3], -7.04 (inactive).
